This is part of a sample that, as a whole, favours compounds with a hit. Of some 83,000 tested, about 20% had one in any assay.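 Treatment: one concentration, 48 hours, 96-well format. Scoring: percent growth, with anything below 10 considered active.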 A number with no mark means an inactive call. Calls of active or inactive are those of the source.
tested on: UO-31 renal; test: NCI-60 one-dose screen, 48 h (100 = growth as untreated, 0 = no growth, -100 = all killed); settings: 10 µM unless noted

SMILES | growth
CC1(C)OC2COC3(C(=O)O)OC(C)(C)OC3C2O1 (centres undefined) | 92.3%
Cc1ccc(Cn2c(-c3cccs3)nc3ccccc32)cc1 | 59.5%
COc1cc2c(cc1OC)C1(C)N(CC2)C(=O)OC1(C)C (centres undefined) | 91.3%
Cc1cc(-c2ccccc2)c(C)n1Cc1ccc(Cl)cc1 | 50.5%
CCN(Cc1ccccc1)c1ccc(SC#N)cc1 | 32.9%
O=C1Nc2ccc(Br)cc2C1=N/C=c1\[nH]c(=O)/c(=C/c2ccc(Cl)cc2)s1 | 85.2%
COc1ccc(-c2nc(-c3ccccc3)c(-c3ccccc3)n2C2CC2)cc1OC1CCCCC1 | 62.9%
CC(=O)Nc1ccc(S(=O)(=O)N2C(=O)CCC2C(=O)Nc2ccccc2)cc1 (centres undefined) | 14.1%
COc1cc(CNC(=O)CCSc2nc3ccccc3c(=O)n2Cc2cc(OC)c(OC)c(OC)c2)cc(OC)c1OC | 47.2%
O=C(CN1CCN(c2cc3c(cc2F)c(=O)c(C(=O)O)cn3C2CC2)CC1)Nc1ccc(C(=O)/C=C/c2ccccc2)cc1 | 45%
CC(C)N(Cc1ccc(CN(C(=O)CCl)C(C)C)cc1)C(=O)CCl | -83.6% (active)
COc1ccc(/C=C/c2cc(N3CCOCC3)c3cc(F)c(F)cc3n2)cc1OC | 18.2%
COc1cccc(-n2cc(-c3nc(Cl)c4ccccc4n3)nn2)c1 | 78.3%
CCNC(=O)C1CCCN1C(=O)C(CCCN=C(N)N)NC(=O)C(CC(C)C)NC(=O)C(CC(C)C)NC(=O)C(Cc1ccc(O)cc1)NC(=O)C(CO)NC(=O)C(Cc1c[nH]c2ccccc12)NC(=O)C(Cc1cnc[nH]1)NC(=O)C1CCC(=O)N1 (centres undefined) | 93.7%
